For 24 compounds, AC50 and outcome results are on record in PubChem BioAssay (EPA / NIEHS).

Active and inactive are the calls of the source. Rule for the calls, unless noted: active = hit-call score of the fitted dose curve at least 0.9, where 1 is the maximum; inactive = score below 0.9.

Estrogen receptor (Homo sapiens), sequence (P03372 whole entry, looked up): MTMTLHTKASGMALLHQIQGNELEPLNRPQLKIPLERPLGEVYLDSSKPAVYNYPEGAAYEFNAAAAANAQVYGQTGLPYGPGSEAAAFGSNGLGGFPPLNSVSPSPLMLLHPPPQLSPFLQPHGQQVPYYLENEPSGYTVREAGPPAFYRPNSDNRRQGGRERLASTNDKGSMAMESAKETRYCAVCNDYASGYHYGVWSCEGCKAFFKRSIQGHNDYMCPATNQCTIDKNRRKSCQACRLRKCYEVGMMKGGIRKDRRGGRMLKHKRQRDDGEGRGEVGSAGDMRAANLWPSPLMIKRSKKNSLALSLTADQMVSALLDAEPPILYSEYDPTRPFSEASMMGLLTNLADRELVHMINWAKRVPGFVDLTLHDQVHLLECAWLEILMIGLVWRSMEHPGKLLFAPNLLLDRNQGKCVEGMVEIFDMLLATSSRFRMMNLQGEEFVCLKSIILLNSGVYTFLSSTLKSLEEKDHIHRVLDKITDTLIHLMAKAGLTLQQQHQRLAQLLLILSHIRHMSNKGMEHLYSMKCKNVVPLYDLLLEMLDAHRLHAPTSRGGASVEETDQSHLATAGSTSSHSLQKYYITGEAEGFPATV

The first assay has as its target Estrogen receptor (Homo sapiens) (UniProt P03372). Put plainly: OT_ERa_GFPERaERE_0480: Odyssey Thera (OT) 8-hour HeLa Transcription Induction Assay for Estrogen Receptor (AID 2283381). The gist of the method: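 Human cervical HeLa cells were treated for 8 hours, after which ERE-driven GFP induction was measured by fluorescence microscopy; increases over DMSO baseline defined activity.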
Regarding `CO/N=C(/C(=O)OC)c1ccccc1COc1ccccc1C`, the AC50 (as a rule, the concentration at which the activity in the assay is half-maximal) is 15.7 µM (active).

With `CCNc1nc(Cl)nc(NC(C)(C)C)n1`, the compound was called inactive.

As for `CCC(C)(C)c1ccc(O)cc1`, the AC50 was 1.32 µM (active).

Take `CCCCCCCc1ccc(O)cc1`: the result was inactive.

For `Nc1ccc2ccccc2c1`, the compound was classed as inactive.

In the case of `c1ccc2c(c1)Nc1ccccc1S2`, the outcome was inactive.

With `ClC(Cl)(Cl)c1ccccc1`, the compound was called inactive.

`CCCCN(CC)C(=O)SCCC`: the call was inactive.

With `O=C(O)C(Cl)Cl`, the call was inactive.

On to `O=S(=O)(c1ccc(O)cc1)c1ccc(O)cc1`, for which the AC50 is 12.6 µM (active).

As for `CCC1(c2ccccc2)C(=O)N=C(O)NC1=O` (stereo not drawn), the result was inactive.

Turning to `CCCCN(CCCC)SN(C)C(=O)Oc1cccc2c1OC(C)(C)C2`, the result was inactive.

Take `ClC1=C(Cl)C2(Cl)C3C(Cl)C(Cl)CC3C1(Cl)C2(Cl)Cl` (stereo not drawn): the compound was classed as inactive.

Turning to `c1nc[nH]n1`, the result was inactive.

Consider `O=P(Oc1ccccc1)(Oc1ccccc1)Oc1ccccc1`, for which the half-maximal activity concentration (AC50) is 12.4 µM (active).

Turning to `CC1(C)CN=C(NN=C(/C=C/c2ccc(C(F)(F)F)cc2)/C=C/c2ccc(C(F)(F)F)cc2)NC1`, the compound was classed as inactive.

On to `CC(Cc1ccc(OCC(=O)O)cc1)NCC(O)c1csc(C(F)(F)F)n1` (stereo not drawn), for which the compound was classed as inactive.

For the compound `c1ccc(OP(Oc2ccccc2)Oc2ccccc2)cc1`, the result was inactive.

For the compound `OCC1CO1` (stereo not drawn), the call was inactive.

Regarding `O=P(OCC(Br)CBr)(OCC(Br)CBr)OCC(Br)CBr` (stereo not drawn), the compound was called inactive.

Turning to `O=P1(N(CCCl)CCCl)NCCCO1` (stereo not drawn), the outcome was inactive.

As to `O=[N+]([O-])c1ccc(Cl)c(Cl)c1`, the compound was classed as inactive.

For the compound `CSC(C)(C)C=NO`, the call was inactive.

Consider `O=c1ssc(Cl)c1Cl`, for which the outcome was inactive.

The target is the same in a further assay. Put plainly: OT_ERa_GFPERaERE_0120: Odyssey Thera (OT) 2-hour HeLa Transcription Induction Assay for Estrogen Receptor (AID 2283382; active = hit-call score of the fitted dose curve at least 0.9, where 1 is the maximum). An outline of the steps: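 Cells (human cervical HeLa) receive compound, incubate 2 hours, then are imaged for fluorescent reporter induction. Images are quantified by high content analysis, and activity is fitted as gain of signal against DMSO.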
For `CO/N=C(/C(=O)OC)c1ccccc1COc1ccccc1C`, the AC50 was 21.9 µM (active).

With `CCNc1nc(Cl)nc(NC(C)(C)C)n1`, the compound was classed as inactive.

As to `CCC(C)(C)c1ccc(O)cc1`, the AC50 was 0.619 µM (active).

Consider `CCCCCCCc1ccc(O)cc1`, for which the outcome was inactive.

For `Nc1ccc2ccccc2c1`, the compound was called inactive.

For `c1ccc2c(c1)Nc1ccccc1S2`, the compound was classed as inactive.

For `ClC(Cl)(Cl)c1ccccc1`, the call was inactive.

Turning to `CCCCN(CC)C(=O)SCCC`, the compound was called inactive.

Consider `O=C(O)C(Cl)Cl`, for which the compound was called inactive.

For the compound `O=S(=O)(c1ccc(O)cc1)c1ccc(O)cc1`, the AC50 is 51.9 µM (active).

Regarding `CCC1(c2ccccc2)C(=O)N=C(O)NC1=O` (stereo not drawn), the compound was called inactive.

With `CCCCN(CCCC)SN(C)C(=O)Oc1cccc2c1OC(C)(C)C2`, the outcome was inactive.

`ClC1=C(Cl)C2(Cl)C3C(Cl)C(Cl)CC3C1(Cl)C2(Cl)Cl` (stereo not drawn): the compound was classed as inactive.

Take `c1nc[nH]n1`: the compound was called inactive.

Turning to `O=P(Oc1ccccc1)(Oc1ccccc1)Oc1ccccc1`, the AC50 is 7.54 µM (active).

On to `CC1(C)CN=C(NN=C(/C=C/c2ccc(C(F)(F)F)cc2)/C=C/c2ccc(C(F)(F)F)cc2)NC1`, for which the compound was called inactive.

Regarding `CC(Cc1ccc(OCC(=O)O)cc1)NCC(O)c1csc(C(F)(F)F)n1` (stereo not drawn), the call was inactive.

`c1ccc(OP(Oc2ccccc2)Oc2ccccc2)cc1`: the compound was classed as inactive.

As for `OCC1CO1` (stereo not drawn), the result was inactive.

On to `O=P(OCC(Br)CBr)(OCC(Br)CBr)OCC(Br)CBr` (stereo not drawn), for which the result was inactive.

With `O=P1(N(CCCl)CCCl)NCCCO1` (stereo not drawn), the compound was classed as inactive.

Turning to `O=[N+]([O-])c1ccc(Cl)c(Cl)c1`, the call was inactive.

On to `CSC(C)(C)C=NO`, for which the outcome was inactive.

On to `O=c1ssc(Cl)c1Cl`, for which the compound was called inactive.
